Measurements published in PubChem BioAssay AID1034 (Columbia University Molecular Screening Center, 2008).
Some of the results follow. Unmarked numbers belong to inactive results.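 How the source made its calls: active means activation above 30% in triplicate retests at 2 µM, then confirmed by visual review of the well images; inactive means the rest.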

Experiment: potentiators of TNFa-induced VCAM1 expression, confirmation, imaging, HUVEC, triplicate retest (AID 1034);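 further: scaled per plate between unstimulated and TNFa-stimulated DMSO control wells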
Conditions: HUVEC TNFa-stimulated VCAM-1 immunofluorescence imaging; at 2 µM; active compounds read high

CCOc1ccc(N=C2NC(=O)S/C2=C\c2ccc(O)cc2)cc1
activation: -20.4%

CCN(CC(=O)Nc1ccc2c(c1)OCCO2)Cc1cc(=O)oc2cc(C)c(C)cc12
activation: -6.7%

CC1=NN(C(C)C)C(=O)C1
activation: -8.4%

COc1ccc(OC)c(N=Cc2c(O)[nH]c3ccccc23)c1
activation: -13.9%

CC(=O)c1cnn(-c2cc(Oc3ccc(F)cc3)ncn2)c1C
activation: -14.8%

COc1ccc(/C=N/Nc2nc3ccccc3o2)cc1OC
activation: -3.9%

CCCCN(C)C(=O)C1CCN(Cc2ccccn2)CC1
activation: -13%

CC1(C)CC(=O)C=C(N2CCCC2)C1
activation: -17.7%

CCCOc1cc(C)c(S(=O)(=O)n2nnc3ccccc32)cc1C
activation: -4.7%

COCCNS(=O)(=O)c1cc(Br)ccc1OC
activation: -14.1%

Cc1cccc2cc(CN(Cc3ccc4c(c3)OCO4)Cc3nnnn3C3CCCC3)c(=O)[nH]c12
activation: 4.1%

CCOc1cc(-c2cc(-c3ccc(OC)cc3)nc(N)c2C#N)ccc1O
activation: -5.2%

O=C(Nc1ccncc1)c1c(F)cccc1F
activation: -14.6%
